# RE007 growth inh: qHTS Assay for Inhibitors of the HIV-1 protein Vpr. Potency, µM (doses to about 92.2 µM), without a hit: top-dose activity change, negative = less growth, actives largely listed as inhibitors. actives 0.21% (n = 360,000). S. pombe RE007 Vpr strain, BacTiter-Glo ATP luminescence, 24 h. AID 651644, 2012; active = well fitted falling curve with a large enough effect; inconclusive = small, poorly fitted or top-dose-only effect; inactive = no such curve, though single readings can be large or run the other way; note: % is set by controls: 0 for no effect and ±100 for the full control effect; nearly all actives have a fitted effect of over 50% in size
#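 Fission yeast RE007 carrying one integrated HIV-1 vpr copy, seeded at OD 0.01 in PMG+AL medium with 23 nL pinned compound. Grown 24 h at 30 degrees; viability read by BacTiter-Glo luminescence after 5 min.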
# NS1 inh: qHTS Assay for Inhibitors of Influenza NS1 Protein Function; Potency, µM (top dose mostly 46.1 µM), inactives show at the top dose activity, positive = more growth; AID 2326, 2010; actives 0.4% (n = 270,000); note: actives are rising curves; nearly all actives have a fitted effect of over 50% in size
#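 A cell-based growth assay was used: compounds that relieve NS1-induced slow growth of budding yeast raise OD600. Assay medium was yeast nitrogen base with ammonium sulphate and -URA supplement, pH 6.0, with 2% galactose.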
# SARS PLpro yeast: qHTS of Yeast-based Assay for SARS-CoV PLP. Potency, µM (highest dose often 32.9 µM), for inactives: at the highest dose activity, positive = growth rescue, hits mostly activators. S. cerevisiae expressing SARS-CoV PLpro, growth rescue. actives 0.19% (n = 330,000); note: 0% is about no effect; nearly all actives have a fitted effect of over 55% in size
# Pf growth 48h: Primary qHTS for delayed death inhibitors of the malarial parasite plastid, 48 hour incubation. P. falciparum luciferase growth in erythrocytes, 48 h. actives 5.9% (n = 310,000). Potency, µM (highest dose often 28.7 µM), for inactives: top-dose activity change, negative = inhibition, usual class: inhibitors; active = well fitted inhibition curve with a large enough effect; inconclusive = small, poorly fitted or top-dose-only effect, or another doubt; inactive = no such curve, though single readings can be large or run the other way; note: % is set by controls: 0 for no effect and ±100 for the full control effect
#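 Cell-based growth assay: transgenic P. falciparum expressing firefly luciferase, cultured in red cells within RPMI 1640 containing 0.5% w/v Albumax, 24 mM bicarbonate and gentamycin. A drop in luciferase activity indicates inhibition.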
# Pf growth 96h: Primary qHTS for delayed death inhibitors of the malarial parasite plastid, 96 hour incubation | P. falciparum luciferase reporter growth, 96 h | Potency, µM (doses to about 28.7 µM), for the others: at the top dose activity change, negative = inhibition, actives largely listed as inhibitors | actives 6.9% (n = 320,000); active = well fitted inhibition curve with a large enough effect; inconclusive = small, poorly fitted or top-dose-only effect, or another doubt; inactive = no such curve, though single readings can be large or run the other way; note: % is set by controls: 0 for no effect and ±100 for the full control effect
#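 P. falciparum expressing integrated firefly luciferase grown in erythrocytes (2% hematocrit, 0.05% parasitemia final) with compounds for 96 hours at 37 C, 5% CO2. Growth inhibition read as loss of luminescence after adding luciferase detection reagent.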
# * marks the source's active call; other numbers are inactive results; ? = inconclusive; nt = no result given; [ ] = remark or other dose. Shown are actives, neighbours in structure and some others; about 9.5% of the full set was active somewhere. Unless noted, calls come from the whole dose curve. Potency is the fitted concentration of half-maximal effect.
SMILES,RE007 growth inh,NS1 inh,SARS PLpro yeast,Pf growth 48h,Pf growth 96h
O=C(C1CCCN(S(=O)(=O)c2ccc(Br)s2)C1)N1CCN(c2ccccc2)CC1 (configuration not stated),1.3%,0.6%,-1.8%,8.28µM*,-8.1%
Cc1ccc2cc(F)c(F)c(F)c2n1,11.1%,nt,nt,nt,nt
COc1cc2c(cc1OC)C1(Nc3c-2c(C)nn3-c2ccccc2)C(=O)Nc2ccccc21 (configuration not stated),-4.0%,7.5%,8.7%,nt,1.47µM*
c1ccc(N(c2ccccc2)c2nc(N3CCOCC3)nc(N3CCOCC3)n2)cc1,nt,-20.4%,-1.7%,nt,nt
CCOC(=O)c1cc(-c2ccc(C)o2)nn1CCC#N,0.7%,2.8%,6.2%,?,11.7µM*
Cc1ccc(/C=C/C(=O)O)cc1S(=O)(=O)N1CCc2ccccc21,-0.8%,-1.3%,-0.9%,8.2%,6.8%
O=C(CSc1nnc(COc2ccccc2)o1)N1CCCCC1,-6.3%,-2.7%,1.6%,-22.5%,20.3%
CCSc1nc(N)c(C#N)c(-c2ccccc2Cl)c1C#N,0.5%,7.2%,13.6%,nt,nt
CC1(C)CCCN(C(=O)c2ccc3c(c2NCCO)C(=O)c2ccccc2C3=O)C1,-8.5%,-11.7%,-4.7%,13.1µM*,?
COC(=O)c1sc(SC)c2c1CC(C)(C)C/C2=N/O,-5.8%,4.2%,0.2%,9.1%,0.3%
C/C(=N\NC(=O)c1ccc(N(C)C)cc1)c1ccc(C)c(C)c1,-4.2%,5.4%,-24.7%,14.5%,?
COc1ccc(-c2oc(NC(=O)CCl)c(C#N)c2-c2ccc(OC)cc2)cc1,-9.9%,3.8%,4.8%,nt,9.28µM*
CSc1sc(C(=O)OC(C)C)c2c1C(=O)CC(C)(C)C2,5.8%,5.4%,0.2%,7.38µM*,?
COCCn1c(NC(=S)NC(=O)C23CC4CC(CC(C4)C2)C3)cc(=O)[nH]c1=O,-6.4%,1.5%,-0.2%,?,14.7µM*
O=C(C1CCCN(S(=O)(=O)c2ccc(Br)s2)C1)N1CCCCCC1 (configuration not stated),-3.3%,-32.1%,nt,?,22.8%
O=C(CCN1C(=O)COc2ccccc21)NCCCN1CCN(c2ccccc2F)CC1,-6.4%,6.9%,-0.6%,-15.7%,2.62µM*
C=CCc1cccc(/C=N/NC(=O)C(C)Nc2cccc(C)c2)c1O (configuration not stated),12.2%,-20.8%,?,13.1µM*,86.7%
COc1cc2c(cc1OC)CN(C(=O)/C=C/c1ccccc1[N+](=O)[O-])CC2,-1.8%,-8.6%,6.9%,?,?
CCc1ccc(OCCNc2cc(N3CCNC(C)C3)ccc2[N+](=O)[O-])cc1 (configuration not stated),-2.8%,nt,14.0%,4.65µM*,?
CN(C)CCNC(=O)C1(O)c2cc(Br)ccc2NC(=O)N1c1ccc(Cl)cc1 (configuration not stated),-10.7%,-1.9%,2.1%,-3.5%,1.8%
CCc1cc2c(=O)c(-c3cnn(-c4ccccc4)c3)coc2c(CN2CCOCC2)c1O,3.5%,0.4%,1.7%,?,?
CC1=C(C(=O)Nc2ccccc2)C(c2ccncc2)C(C#N)=C(SCC(=O)NC(C)C)N1 (configuration not stated),0.0%,0.6%,7.7%,10.4µM*,33.1%
FC(F)(F)COc1nc(N2CCOCC2)nc(N(c2ccccc2)c2ccccc2)n1,15.0%,-7.1%,-22.1%,3.29µM*,24.1%
CCC(C)N(C(=O)COC(=O)c1ccc(N)c([N+](=O)[O-])c1)C1CCS(=O)(=O)C1 (configuration not stated),-7.3%,nt,nt,nt,nt
COc1ccc(C(=O)N/N=C(/C)c2ccc(N3CCCCC3)cc2)cc1,-15.0%,-15.1%,9.2%,-1.8%,13.5%
CC1(C)Cc2cccc(OCC(O)CN3CCN(c4ccccn4)CC3)c2O1 (configuration not stated),13.3%,-2.5%,-7.7%,11.7µM*,?
Clc1ccc(C2[C@H]3CN(Cc4cccnc4)[C@H](c4ccccc4)C34CC2(c2cccnc2)C4)cn1 (some centres not stated),-4.1%,-4.9%,1.4%,10.4µM*,4.65µM*
c1ccc(-c2ccc(CN3C[C@@H]4C(c5ccccc5)C5(c6cccnc6)CC4(C5)[C@H]3c3ccccc3)cc2)cc1 (some centres not stated),-0.4%,-0.5%,-0.7%,2.94µM*,4.15µM*
